Laboratory results: publication PMC7862700, “An all-to-all approach to the identification of sequence-specific readers for epigenetic DNA modifications on cytosine”

Columns and labels:
Test in all cases: DAPPL (digital affinity profiling via proximity ligation, sequencing); 10 mM Tris-HCl pH 7.5, 50 mM NaCl, 1 mM DTT, 4% glycerol, room temperature, 30 min; GST-TFs on glutathione beads, 16-mer random dsDNA library, 0.1% formaldehyde crosslink after washing; high values mean tight binding
[1] = biological target: T1, FLI1 (Homo sapiens, UniProt Q01543 1-452); details: protein: recombinant; tags: N-terminal GST; dsDNA, one strand shown
T1 sequence: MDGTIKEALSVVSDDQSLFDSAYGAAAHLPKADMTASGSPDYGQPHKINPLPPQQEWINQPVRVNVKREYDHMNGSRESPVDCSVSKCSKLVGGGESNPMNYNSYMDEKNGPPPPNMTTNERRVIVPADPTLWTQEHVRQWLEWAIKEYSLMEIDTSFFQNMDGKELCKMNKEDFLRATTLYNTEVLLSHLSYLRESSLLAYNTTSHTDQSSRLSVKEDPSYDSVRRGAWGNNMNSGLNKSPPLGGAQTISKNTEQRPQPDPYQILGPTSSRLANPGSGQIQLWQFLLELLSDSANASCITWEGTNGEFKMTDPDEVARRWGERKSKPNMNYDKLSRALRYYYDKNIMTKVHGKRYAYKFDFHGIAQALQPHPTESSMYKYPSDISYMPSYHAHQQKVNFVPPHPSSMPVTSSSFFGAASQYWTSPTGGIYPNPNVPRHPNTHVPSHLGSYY
Outline: (§1)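 Human transcription factors carrying a GST fusion were produced in yeast, bound to glutathione beads, tagged with DNA barcodes and pooled together with a tag-only sample. Each pool was held with 200 nmole of a random double-stranded 16-mer DNA library in Tris/NaCl/DTT/glycerol buffer for 30 min at room temperature, then washed, crosslinked in 0.1% formaldehyde, proximity-ligated with BsaI/T4 ligase (1 h, 37 °C), PCR-amplified and sequenced on an Illumina NextSeq500. Binding signal is the read frequency of each hexamer for a given factor divided by its frequency in the tag-only sample.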

[2] = biological target: T2, ELK1 (Homo sapiens, UniProt P19419 1-428); details: protein: recombinant; tags: N-terminal GST; dsDNA, one strand shown
T2 sequence: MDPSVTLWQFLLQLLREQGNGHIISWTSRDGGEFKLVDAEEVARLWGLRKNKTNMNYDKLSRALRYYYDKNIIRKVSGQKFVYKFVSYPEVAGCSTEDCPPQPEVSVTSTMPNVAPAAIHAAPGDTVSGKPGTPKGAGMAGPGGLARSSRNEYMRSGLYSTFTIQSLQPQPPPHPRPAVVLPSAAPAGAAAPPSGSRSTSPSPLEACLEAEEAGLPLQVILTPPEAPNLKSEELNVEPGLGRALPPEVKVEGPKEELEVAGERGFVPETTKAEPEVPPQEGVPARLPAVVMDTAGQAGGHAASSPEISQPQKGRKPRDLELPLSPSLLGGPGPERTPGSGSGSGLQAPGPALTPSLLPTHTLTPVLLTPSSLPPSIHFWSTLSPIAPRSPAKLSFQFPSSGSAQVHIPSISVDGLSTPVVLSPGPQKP
Outline: as §1

[3] = biological target: T3, GABPA (Homo sapiens, UniProt Q06546 1-454); details: protein: recombinant; tags: N-terminal GST; dsDNA, one strand shown
T3 sequence: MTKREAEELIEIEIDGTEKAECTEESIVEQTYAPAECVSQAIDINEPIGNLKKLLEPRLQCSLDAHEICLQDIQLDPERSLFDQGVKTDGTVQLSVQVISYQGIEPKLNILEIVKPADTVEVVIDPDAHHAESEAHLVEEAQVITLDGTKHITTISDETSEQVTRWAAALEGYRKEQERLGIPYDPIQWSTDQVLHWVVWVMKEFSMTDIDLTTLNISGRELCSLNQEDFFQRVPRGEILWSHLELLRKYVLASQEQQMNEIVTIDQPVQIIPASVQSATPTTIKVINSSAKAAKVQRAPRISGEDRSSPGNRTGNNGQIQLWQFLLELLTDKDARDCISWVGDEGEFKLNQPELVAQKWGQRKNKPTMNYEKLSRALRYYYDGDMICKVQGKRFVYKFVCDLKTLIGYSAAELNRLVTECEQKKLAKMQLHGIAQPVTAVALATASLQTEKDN
Outline: as §1

[4] = biological target: T4, ERG (Homo sapiens, UniProt P11308 1-479); details: protein: recombinant; tags: N-terminal GST; dsDNA, one strand shown
T4 sequence: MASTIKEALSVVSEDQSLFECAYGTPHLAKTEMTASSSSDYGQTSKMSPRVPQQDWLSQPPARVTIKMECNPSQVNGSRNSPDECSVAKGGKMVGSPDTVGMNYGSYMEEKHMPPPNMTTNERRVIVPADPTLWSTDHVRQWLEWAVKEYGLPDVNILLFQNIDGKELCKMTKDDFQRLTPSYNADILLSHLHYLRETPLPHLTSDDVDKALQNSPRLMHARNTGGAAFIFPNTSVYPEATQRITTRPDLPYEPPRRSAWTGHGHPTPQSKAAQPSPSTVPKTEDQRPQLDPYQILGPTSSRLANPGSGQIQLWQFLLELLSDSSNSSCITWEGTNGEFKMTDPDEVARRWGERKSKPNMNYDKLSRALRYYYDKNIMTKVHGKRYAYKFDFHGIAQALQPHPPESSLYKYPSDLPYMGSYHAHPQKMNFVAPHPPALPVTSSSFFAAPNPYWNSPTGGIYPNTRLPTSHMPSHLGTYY
Outline: as §1

[5] = biological target: ELF1 (Homo sapiens, UniProt P32519 1-619); details: protein: recombinant; tags: N-terminal GST; dsDNA, one strand shown
ELF1, sequence (P32519 whole entry): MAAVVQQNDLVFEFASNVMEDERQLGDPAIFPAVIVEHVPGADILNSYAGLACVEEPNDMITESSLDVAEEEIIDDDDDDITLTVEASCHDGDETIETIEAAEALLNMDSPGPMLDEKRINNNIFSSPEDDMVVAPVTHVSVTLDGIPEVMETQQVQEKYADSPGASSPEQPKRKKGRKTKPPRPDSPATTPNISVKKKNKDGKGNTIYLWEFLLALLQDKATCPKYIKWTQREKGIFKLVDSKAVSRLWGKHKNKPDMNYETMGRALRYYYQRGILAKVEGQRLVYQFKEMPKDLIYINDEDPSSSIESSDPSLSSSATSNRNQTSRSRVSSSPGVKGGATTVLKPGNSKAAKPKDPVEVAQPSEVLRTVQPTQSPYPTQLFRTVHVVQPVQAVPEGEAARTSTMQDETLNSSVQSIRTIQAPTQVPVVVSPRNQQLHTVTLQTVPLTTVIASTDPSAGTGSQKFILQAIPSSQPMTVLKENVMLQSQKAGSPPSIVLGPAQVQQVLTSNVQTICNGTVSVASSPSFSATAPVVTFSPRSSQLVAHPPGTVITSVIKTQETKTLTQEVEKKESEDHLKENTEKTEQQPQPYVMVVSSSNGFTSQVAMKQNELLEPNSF
Outline: as §1

[6] = biological target: T5, EHF (Homo sapiens, UniProt Q9NZC4 1-300); details: protein: recombinant; tags: N-terminal GST; dsDNA, one strand shown
T5 sequence: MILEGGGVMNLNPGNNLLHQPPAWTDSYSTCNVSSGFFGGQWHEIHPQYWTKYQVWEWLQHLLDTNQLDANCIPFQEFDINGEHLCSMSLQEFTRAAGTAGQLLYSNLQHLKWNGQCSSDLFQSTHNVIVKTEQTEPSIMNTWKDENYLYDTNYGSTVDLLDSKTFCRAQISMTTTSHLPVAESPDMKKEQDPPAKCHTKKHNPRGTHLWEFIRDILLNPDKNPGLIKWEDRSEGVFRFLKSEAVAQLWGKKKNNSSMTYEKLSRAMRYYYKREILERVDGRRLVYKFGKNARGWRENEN
Outline: as §1

[7] = biological target: SPI1 (Homo sapiens, UniProt P17947 1-270); details: protein: recombinant; tags: N-terminal GST; dsDNA, one strand shown
Outline: as §1

[8] = biological target: SPIB (Homo sapiens, UniProt Q01892 1-262); details: protein: recombinant; tags: N-terminal GST; dsDNA, one strand shown
SPIB, sequence (Q01892 whole entry): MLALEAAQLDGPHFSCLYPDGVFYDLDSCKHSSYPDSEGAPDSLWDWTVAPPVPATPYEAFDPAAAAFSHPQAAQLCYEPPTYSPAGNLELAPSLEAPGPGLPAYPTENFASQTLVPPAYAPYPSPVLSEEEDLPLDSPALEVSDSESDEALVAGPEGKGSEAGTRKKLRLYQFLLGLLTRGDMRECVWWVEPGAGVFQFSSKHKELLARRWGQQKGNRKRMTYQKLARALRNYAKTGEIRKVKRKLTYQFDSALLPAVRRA
Outline: as §1

[9] = biological target: T6, ELK3 (Homo sapiens, UniProt P41970 1-407); details: protein: recombinant; tags: N-terminal GST; dsDNA, one strand shown
T6 sequence: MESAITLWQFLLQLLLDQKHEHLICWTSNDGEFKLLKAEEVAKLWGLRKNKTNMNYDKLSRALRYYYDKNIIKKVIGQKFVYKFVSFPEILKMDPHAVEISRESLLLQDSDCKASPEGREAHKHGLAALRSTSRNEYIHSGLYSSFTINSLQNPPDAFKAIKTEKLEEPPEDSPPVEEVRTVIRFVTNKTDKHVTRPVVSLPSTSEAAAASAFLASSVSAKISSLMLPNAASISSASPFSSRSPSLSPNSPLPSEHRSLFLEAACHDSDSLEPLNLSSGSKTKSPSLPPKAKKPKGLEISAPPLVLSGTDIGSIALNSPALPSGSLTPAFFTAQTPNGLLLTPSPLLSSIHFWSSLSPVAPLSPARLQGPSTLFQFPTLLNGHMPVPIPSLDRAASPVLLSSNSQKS
Outline: as §1

[10] = biological target: ETV5 (Homo sapiens, UniProt P41161 1-510); details: protein: recombinant; tags: N-terminal GST; dsDNA, one strand shown
ETV5, sequence (P41161 whole entry): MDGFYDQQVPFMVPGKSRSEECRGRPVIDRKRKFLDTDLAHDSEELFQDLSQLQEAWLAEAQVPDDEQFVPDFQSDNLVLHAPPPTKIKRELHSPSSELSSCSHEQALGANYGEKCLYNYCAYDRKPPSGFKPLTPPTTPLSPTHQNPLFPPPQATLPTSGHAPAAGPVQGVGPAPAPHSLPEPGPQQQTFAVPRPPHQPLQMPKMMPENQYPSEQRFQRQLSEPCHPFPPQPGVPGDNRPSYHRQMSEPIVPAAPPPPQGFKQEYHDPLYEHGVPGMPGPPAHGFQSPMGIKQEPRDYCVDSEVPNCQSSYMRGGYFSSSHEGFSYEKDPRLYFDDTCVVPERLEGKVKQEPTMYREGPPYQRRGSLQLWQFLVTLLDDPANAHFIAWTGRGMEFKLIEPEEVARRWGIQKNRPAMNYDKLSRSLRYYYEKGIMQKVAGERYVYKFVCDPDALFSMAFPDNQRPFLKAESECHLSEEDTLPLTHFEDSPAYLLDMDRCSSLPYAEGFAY
Outline: as §1

[11] = biological target: HSF1 (Homo sapiens, UniProt Q00613 1-529); details: protein: recombinant; tags: N-terminal GST; chain copies: 3; dsDNA, one strand shown
HSF1, sequence (Q00613 whole entry): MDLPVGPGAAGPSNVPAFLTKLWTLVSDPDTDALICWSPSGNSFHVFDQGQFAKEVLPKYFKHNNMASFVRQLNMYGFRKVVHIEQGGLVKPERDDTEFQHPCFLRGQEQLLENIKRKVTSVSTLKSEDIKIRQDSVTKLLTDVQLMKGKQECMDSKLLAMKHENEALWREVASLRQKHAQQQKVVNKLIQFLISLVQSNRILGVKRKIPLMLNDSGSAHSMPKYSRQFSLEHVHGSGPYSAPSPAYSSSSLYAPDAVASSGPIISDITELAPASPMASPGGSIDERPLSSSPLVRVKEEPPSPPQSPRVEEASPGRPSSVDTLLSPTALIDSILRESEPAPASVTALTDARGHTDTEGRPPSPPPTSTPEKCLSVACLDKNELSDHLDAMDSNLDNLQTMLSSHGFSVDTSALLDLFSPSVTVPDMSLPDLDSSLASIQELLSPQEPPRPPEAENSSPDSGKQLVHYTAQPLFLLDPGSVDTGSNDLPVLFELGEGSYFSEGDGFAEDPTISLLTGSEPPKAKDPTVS
Outline: as §1

[12] = biological target: T7, SPIC (Homo sapiens, UniProt Q8N5J4 1-248); details: protein: recombinant; tags: N-terminal GST; dsDNA, one strand shown
T7 sequence: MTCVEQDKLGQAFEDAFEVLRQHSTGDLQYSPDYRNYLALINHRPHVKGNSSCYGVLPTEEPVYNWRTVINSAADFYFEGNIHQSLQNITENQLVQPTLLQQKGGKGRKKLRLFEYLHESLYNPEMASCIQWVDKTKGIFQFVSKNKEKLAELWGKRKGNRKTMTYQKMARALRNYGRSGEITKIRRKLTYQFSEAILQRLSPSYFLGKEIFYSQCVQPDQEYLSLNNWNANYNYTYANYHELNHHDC
Outline: as §1

[13] = biological target: ELF4 (Homo sapiens, UniProt Q99607 1-663); details: protein: recombinant; tags: N-terminal GST; dsDNA, one strand shown
ELF4, sequence (Q99607 whole entry): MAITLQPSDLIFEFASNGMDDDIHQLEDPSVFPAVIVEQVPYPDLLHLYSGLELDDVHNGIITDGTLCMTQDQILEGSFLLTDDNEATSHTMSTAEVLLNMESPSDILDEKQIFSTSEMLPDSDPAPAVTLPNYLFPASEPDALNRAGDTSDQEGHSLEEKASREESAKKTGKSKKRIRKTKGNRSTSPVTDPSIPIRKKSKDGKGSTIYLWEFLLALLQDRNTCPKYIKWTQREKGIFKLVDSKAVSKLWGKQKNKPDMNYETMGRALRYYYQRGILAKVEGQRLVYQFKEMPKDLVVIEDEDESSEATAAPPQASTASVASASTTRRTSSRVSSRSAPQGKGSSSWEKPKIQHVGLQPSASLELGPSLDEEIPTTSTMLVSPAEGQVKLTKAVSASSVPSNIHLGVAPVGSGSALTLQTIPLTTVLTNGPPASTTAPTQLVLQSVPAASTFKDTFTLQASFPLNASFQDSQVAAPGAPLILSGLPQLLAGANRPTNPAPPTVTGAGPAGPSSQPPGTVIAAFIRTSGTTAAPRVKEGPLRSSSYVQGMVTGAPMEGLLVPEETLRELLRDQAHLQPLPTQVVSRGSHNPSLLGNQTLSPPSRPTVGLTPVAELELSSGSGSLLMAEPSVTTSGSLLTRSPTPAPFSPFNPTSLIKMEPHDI
Outline: as §1

[14] = biological target: T8, ELK4 (Homo sapiens, UniProt P28324-2 1-405); details: protein: recombinant; tags: N-terminal GST; dsDNA, one strand shown
T8 sequence: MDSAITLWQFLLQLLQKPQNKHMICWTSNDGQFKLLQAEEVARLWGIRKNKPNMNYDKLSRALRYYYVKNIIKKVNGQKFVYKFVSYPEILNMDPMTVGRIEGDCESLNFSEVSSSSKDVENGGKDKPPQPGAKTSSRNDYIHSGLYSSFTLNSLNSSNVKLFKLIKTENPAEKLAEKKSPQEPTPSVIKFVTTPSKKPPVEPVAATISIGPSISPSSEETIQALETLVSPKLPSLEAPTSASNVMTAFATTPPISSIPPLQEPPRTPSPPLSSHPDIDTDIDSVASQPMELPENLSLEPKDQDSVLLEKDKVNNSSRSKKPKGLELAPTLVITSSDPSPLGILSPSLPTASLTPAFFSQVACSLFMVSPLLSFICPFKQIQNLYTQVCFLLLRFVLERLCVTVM
Outline: as §1

[15] = biological target: T9, ETV2 (Homo sapiens, UniProt O00321 1-342); details: protein: recombinant; tags: N-terminal GST; dsDNA, one strand shown
T9 sequence: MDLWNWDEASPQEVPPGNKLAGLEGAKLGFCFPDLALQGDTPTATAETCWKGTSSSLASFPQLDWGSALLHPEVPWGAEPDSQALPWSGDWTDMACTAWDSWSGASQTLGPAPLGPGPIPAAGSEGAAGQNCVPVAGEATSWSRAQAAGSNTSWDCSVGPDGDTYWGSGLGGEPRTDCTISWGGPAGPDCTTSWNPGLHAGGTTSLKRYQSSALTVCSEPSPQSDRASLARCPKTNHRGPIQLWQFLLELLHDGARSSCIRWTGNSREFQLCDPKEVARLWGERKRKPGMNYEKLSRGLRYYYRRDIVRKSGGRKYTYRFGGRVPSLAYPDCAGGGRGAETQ
Outline: as §1

[16] = biological target: T10, ELF3 (Homo sapiens, UniProt P78545 1-371); details: protein: recombinant; tags: N-terminal GST; dsDNA, one strand shown
T10 sequence: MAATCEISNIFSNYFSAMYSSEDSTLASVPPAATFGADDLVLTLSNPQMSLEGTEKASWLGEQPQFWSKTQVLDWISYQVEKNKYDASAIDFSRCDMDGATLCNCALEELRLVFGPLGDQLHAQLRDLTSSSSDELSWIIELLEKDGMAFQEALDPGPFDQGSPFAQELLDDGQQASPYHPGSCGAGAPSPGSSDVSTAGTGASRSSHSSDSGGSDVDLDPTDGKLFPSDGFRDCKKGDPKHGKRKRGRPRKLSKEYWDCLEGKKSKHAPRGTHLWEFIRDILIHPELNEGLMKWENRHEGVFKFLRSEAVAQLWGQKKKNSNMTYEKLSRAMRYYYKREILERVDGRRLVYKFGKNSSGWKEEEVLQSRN
Outline: as §1

For TGGGTT, the binding signal [1] was 1.17 fold enrichment (6-mer frequency, TF over GST control), the binding signal [2] was 1.11 fold enrichment (6-mer frequency, TF over GST control) and the binding signal [3] was 1.18 fold enrichment (6-mer frequency, TF over GST control). The binding signal [4] was 1.1 fold enrichment (6-mer frequency, TF over GST control), the binding signal [5] was 1.1 fold enrichment (6-mer frequency, TF over GST control) and the binding signal [6] was 1.18 fold enrichment (6-mer frequency, TF over GST control). For the same sequence, the binding signal [7] was 1.01 fold enrichment (6-mer frequency, TF over GST control), the binding signal [8] was 1.02 fold enrichment (6-mer frequency, TF over GST control) and the binding signal [9] was 1.01 fold enrichment (6-mer frequency, TF over GST control). For the same sequence, the binding signal [10] was 1.06 fold enrichment (6-mer frequency, TF over GST control), the binding signal [11] was 1.03 fold enrichment (6-mer frequency, TF over GST control) and the binding signal [12] was 1.07 fold enrichment (6-mer frequency, TF over GST control). The binding signal [13] was 1.09 fold enrichment (6-mer frequency, TF over GST control), the binding signal [14] was 1.03 fold enrichment (6-mer frequency, TF over GST control) and the binding signal [15] was 1.08 fold enrichment (6-mer frequency, TF over GST control). The binding signal [16] was 1.11 fold enrichment (6-mer frequency, TF over GST control).
